Experiment [1] is described as follows: qHTS assay to identify small molecule agonists of the constitutive androstane receptor (CAR) signaling pathway - cell viability counter screen (AID 1224836). Note: nearly all actives have a fitted effect of over 45% in size. Note: potency is the fitted concentration of half-maximal effect. The method, boiled down: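 HepG2 cells stably carrying hCAR and a CYP2B6-2.2kb reporter; 15-concentration compounds plus PK11195 (final 0.75 uM), 23 hr at 37 C/5% CO2. Viability read by CellTiter-Fluor fluorescence.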
In general terms: Quantitative high-throughput screening tests each substance at several concentrations.

The nature of experiment [2]: qHTS assay to identify small molecule antagonists of the constitutive androstane receptor (CAR) signaling pathway - cell viability counter screen (AID 1224837). Note: nearly all actives have a fitted effect of over 45% in size. Note: potency is the fitted concentration of half-maximal effect. In short, it runs like this: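 In quantitative HTS format, compounds at 15 concentrations were applied to HepG2 cells double-transfected with hCAR and CYP2B6-2.2kb under 50 nM CITCO stimulation; live-cell protease activity was read after 23 hr via CellTiter-Fluor.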

Experiment [3] in a line: qHTS assay to identify small molecule antagonists of the estrogen related receptor signaling pathway with the pleiotropic PPARgamma coactivator (PGC) from Tox21 10K library - cell viability counter screen (AID 1224840; active = well fitted cell-killing curve with a large enough effect in the repeat runs, not every such curve was filed as active; note: nearly all actives have a fitted effect of over 40% in size; note: potency is the fitted concentration of half-maximal effect). The method, boiled down: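 Viability counter screen, PGC/ERR cells: 17.5 h compound exposure at 37 C, CellTiter-Fluor fluorescence endpoint.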
Experiment [4] has as its target Thyrotropin receptor (Homo sapiens) (UniProt P16473). As to the kind of experiment: qHTS assay to identify small molecule agonists of the thyroid stimulating hormone receptor (TSHR) signaling pathway (AID 1224843; calls by dose curve; note: nearly all actives have a fitted effect of over 45% in size). The method, boiled down: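 Agonist-mode screen: TSHR HEK293 cells received test chemicals for half an hour at room temperature, then HTRF cAMP detection reagents for one hour prior to fluorescence measurement. Each chemical ran as a 15-concentration series, triplicated.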

Experiment [5] can be described thus: qHTS assay to identify small molecule agonists of the hypoxia (HIF-1) signaling pathway - cell viability counter screen (AID 1224844; calls by dose curve; note: nearly all actives have a fitted effect of over 50% in size). In short, it runs like this: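 Same wells as the HIF-1 reporter screen; ME-180 cells carrying HRE-bla, 17 hr treatment at 37C; CellTiter-Glo luminescence read after 30 min at room temperature.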
Experiment [6] can be described thus: qHTS assay to identify small molecule agonists of H2AX (AID 1224845; active = well fitted activation curve with a large enough effect in the signal ratio in the repeat runs, not every such curve was filed as active; the % refers to the signal ratio). The method, boiled down: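 Wild-type CHO-K1 cells, plated overnight, exposed 3hr at 37C to 15 concentrations (0.76% DMSO final). Lysed, then HTRF anti-pH2AX (S139) cryptate and anti-H2AX-d2 antibodies, 24 hr room temperature; 665/620 nm emission read.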
A short description of experiment [7]: qHTS assay to identify small molecule agonists of the hypoxia (HIF-1) signaling pathway (AID 1224846; active = well fitted activation curve with a large enough effect in the signal ratio in the repeat runs, not every such curve was filed as active; the % refers to the signal ratio). In short, it runs like this: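 In ME-180 cells bearing an HRE-bla construct, 17 h treatment with DMSO-dissolved compounds at 37C was followed by CCF4-AM loading to quantify reporter induction.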
Experiment [8] is described as follows: qHTS assay to identify small molecule agonists of H2AX - cell viability counter screen (AID 1224847; calls by dose curve; note: nearly all actives have a fitted effect of over 30% in size; note: potency is the fitted concentration of half-maximal effect). The method, boiled down: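 CHO-K1 cells plated overnight at 37C, then exposed 3 h at 37C to compounds at 15 concentrations (0.76% DMSO final). Viability by CellTiter-Glo luminescence after 30 min at room temperature.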
Experiment [9] in a line: qHTS RealTime-Glo MT Cell Viability Assay in HepG2 cells - 24 hour (AID 1224867). Note: nearly all actives have a fitted effect of over 50% in size. Note: potency is the fitted concentration of half-maximal effect. In short, it runs like this: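 Luminescence read-out: viable HepG2 cells reduce a prosubstrate to a NanoLuc substrate, giving a signal proportional to live cell number. Reads taken at 0, 8, 16, 24, 32 and 40 h of compound exposure at 37 C.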
Experiment [10] can be described thus: A CellTox Green Cytotoxicity Assay to monitor cytotoxicity in HEK293 cells - 0 hour (AID 1224869). Note: nearly all actives have a fitted effect of over 50% in size. In short, it runs like this: (§1)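 Homogeneous no-lysis format: HEK293 cell suspension mixed with CellTox Green reagent, seeded, incubated 5 h at 37 C/5% CO2, then dosed by pintool with compound in DMSO.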
Experiment [11] is described as follows: qHTS RealTime-Glo MT Cell Viability Assay in HepG2 cells - 40 hour (AID 1224870). Note: nearly all actives have a fitted effect of over 50% in size. Note: potency is the fitted concentration of half-maximal effect. In short, it runs like this:
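HepG2 cells (600/well) mixed with RealTime-Glo MT reagent, settled 5 h at 37 C/5% CO2 before compound addition. Nonlytic NanoLuc luminescence from viable-cell prosubstrate reduction read repeatedly during 40 h treatment at 37 C.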

A short description of experiment [12]: A CellTox Green Cytotoxicity Assay to monitor cytotoxicity in HEK293 cells - 40 hour (AID 1224871). Note: nearly all actives have a fitted effect of over 45% in size. Note: potency is the fitted concentration of half-maximal effect. In short, it runs like this:
as §1

Experiment [13] can be described thus: qHTS RealTime-Glo MT Cell Viability Assay in HEK293 cells - 16 hour (AID 1224872). Note: nearly all actives have a fitted effect of over 50% in size. Note: potency is the fitted concentration of half-maximal effect. The method, boiled down: (§2)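 Nonlytic real-time viability readout: viable cells convert prosubstrate to NanoLuc substrate, giving luminescence proportional to live cell number. HEK293, 600 cells/well, compound added after 5 h, continuous culture at 37 C.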
Experiment [14] can be described thus: qHTS assay to identify small molecule antagonists of the estrogen related receptor signaling pathway with the pleiotropic PPARgamma coactivator (PGC) from Tox21 10K library (AID 1224841; call rule not given here; note: potency is the fitted concentration of half-maximal effect). In short, it runs like this: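 In the PGC/ERR line, DMSO solutions of test chemicals are pin-delivered to 2,000 cells/well six hours after dispensing. Following eighteen hours' incubation, One-Glo reagent is added and luminescence recorded.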

Experiment [15] in a line: qHTS assay to identify small molecule agonists of the estrogen related receptor signaling pathway with the pleiotropic PPARgamma coactivator (PGC) from Tox21 10K library (AID 1224842). Note: nearly all actives have a fitted effect of over 15% in size. The method, boiled down:
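PGC/ERR reporter cell line, 2,000 cells per well, incubated 6 h at 37 C before 23 nL compound in DMSO was added. After 18 h at 37 C, One-Glo luminescence read following 30 min at room temperature.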

The nature of experiment [16]: qHTS assay to identify small molecule antagonists of the estrogen related receptor (ERR) signaling pathway from Tox21 library (AID 1224848). Note: nearly all actives have a fitted effect of over 50% in size. Note: potency is the fitted concentration of half-maximal effect. In short, it runs like this: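 Quantitative high-throughput format: ERR reporter cells (2,000/well) pre-incubated 6 h, treated 18 h at 37 C with compounds in DMSO alongside positive and negative controls, then read by ONE-Glo luminescence.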

The nature of experiment [17]: qHTS assay to identify small molecule agonists of the estrogen related receptor (ERR) signaling pathway from Tox21 library (AID 1224849; calls by dose curve; note: nearly all actives have a fitted effect of over 15% in size). The settings on record: ERR reporter cell line, ONE-Glo luciferase, 18 h; at 92.4 µM (top of the series) unless noted. The method, boiled down:
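Reporter cells (ERR, NTP source) treated with Tox21 10K compounds 18 h, 37 C. Readout: ONE-Glo luminescence, 30 min RT.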

Experiment [18] is described as follows: qHTS RealTime-Glo MT Cell Viability Assay in HEK293 cells - 32 hour (AID 1224868). Note: nearly all actives have a fitted effect of over 50% in size. Note: potency is the fitted concentration of half-maximal effect. The method, boiled down:
as §2

A number with no mark means an inactive call. Records with an inconclusive call do not appear. Active and inactive are the calls of the source. Unless noted, calls come from the whole dose curve; as a rule, active = well fitted curve in the direction sought with a large enough effect in the repeat runs; inconclusive = weak or mixed curves; inactive = no such curve, though single readings can be large; an effect the other way counts as inactive or inconclusive.
% is set by controls: 0 for no effect and ±100 for the full control effect.

Chain of Thyrotropin receptor (Homo sapiens) (P16473 whole entry, looked up): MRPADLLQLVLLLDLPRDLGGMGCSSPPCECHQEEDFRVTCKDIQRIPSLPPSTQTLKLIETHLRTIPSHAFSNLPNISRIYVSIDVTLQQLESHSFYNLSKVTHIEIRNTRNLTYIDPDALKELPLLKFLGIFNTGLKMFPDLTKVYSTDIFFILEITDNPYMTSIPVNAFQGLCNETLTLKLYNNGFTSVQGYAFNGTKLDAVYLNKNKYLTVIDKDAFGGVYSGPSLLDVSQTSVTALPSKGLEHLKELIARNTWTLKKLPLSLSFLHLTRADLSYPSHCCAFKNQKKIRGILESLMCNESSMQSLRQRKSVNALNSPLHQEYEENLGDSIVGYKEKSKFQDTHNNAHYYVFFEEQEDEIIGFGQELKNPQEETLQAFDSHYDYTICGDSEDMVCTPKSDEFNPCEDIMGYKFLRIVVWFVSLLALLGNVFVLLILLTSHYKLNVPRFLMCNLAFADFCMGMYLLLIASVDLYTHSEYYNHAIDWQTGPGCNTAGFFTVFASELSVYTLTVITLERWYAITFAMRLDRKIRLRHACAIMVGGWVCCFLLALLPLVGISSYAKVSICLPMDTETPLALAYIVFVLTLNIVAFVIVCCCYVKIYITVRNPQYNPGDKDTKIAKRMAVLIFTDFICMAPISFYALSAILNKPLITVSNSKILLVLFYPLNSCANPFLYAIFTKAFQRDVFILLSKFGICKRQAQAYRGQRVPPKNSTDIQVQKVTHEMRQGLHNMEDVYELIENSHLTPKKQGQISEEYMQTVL

Regarding `Cc1cc(=O)[nH]c(=O)[nH]1`, the Potency result in experiment [1], in experiment [2], in experiment [3], in experiment [4], in experiment [5] and in experiment [6] was “inactive” in each case. For the same compound, the Potency entry in experiment [8], in experiment [9], in [10], in experiment [11], in [12] and in experiment [13] was “inactive” throughout. Further, in experiment [7], the compound was called inactive.
On to `C=CC(=O)OCCOCC(CC)(COCCOC(=O)C=C)COCCOC(=O)C=C`, for which the Potency was 71.4 µM (active) in experiment [1]; 31.9 µM (active) in [2]; 16 µM (active) in experiment [3]; 40.2 µM (active) in experiment [14]; 25.3 µM (active) in experiment [16]; 25.6 µM (active) in experiment [9]. The Potency in experiment [18] was 16.1 µM (active); in experiment [11], 32.2 µM (active); in [12] it was 14.4 µM (active); in [13], 18.1 µM (active). Further, the Potency entry in [15], in experiment [4] and in experiment [10] was “inactive” throughout. In addition, in experiment [17], the activity change, positive = activation was -76.5%.
Turning to `CCCCCCC(C)OC(=O)COc1nc(F)c(Cl)c(N)c1Cl` (configuration not stated), the Potency result in experiment [1], in experiment [2], in experiment [3], in experiment [14], in experiment [15] and in experiment [5] was “inactive” throughout. For the same compound, the Potency result in [9], in [18], in experiment [10], in [11], in experiment [12] and in experiment [13] was “inactive” throughout. Further, the outcome in experiment [7] was inactive. The Potency in experiment [8] was 113 µM (active). The activity change, positive = activation in experiment [17] was -16.7%.
Turning to `C/C=C/c1ccc(OC)c(OC)c1`, the Potency entry in experiment [1], in experiment [2], in experiment [3], in [4], in experiment [5] and in [6] was “inactive” each time. Also, the Potency result in [8], in experiment [9], in experiment [10], in experiment [11], in [12] and in experiment [13] was “inactive” throughout. Besides, the compound was called inactive in [7].
Take `CCC(C)c1ccccc1` (configuration not stated): the Potency result in experiment [1], in experiment [2], in experiment [3], in experiment [4], in [5] and in [6] was “inactive” throughout. For the same compound, the Potency entry in [8], in [9], in experiment [18], in experiment [11] and in [13] was “inactive” in each case. Moreover, the outcome in [7] was inactive.
As to `O=C(O)CCCCCCC(=O)O`, the Potency entry in experiment [1], in [2], in [3], in experiment [4], in experiment [5] and in experiment [6] was “inactive” in each case. Besides, the Potency result in experiment [8], in experiment [9], in experiment [18], in experiment [10], in experiment [12] and in experiment [13] was “inactive” throughout. The result in experiment [7] was inactive.
`CCCCCCCCCCCCCCCC`: the Potency entry in experiment [1], in experiment [2], in experiment [3], in experiment [14], in experiment [15] and in experiment [4] was “inactive” in each case. Besides, the Potency entry in experiment [5], in experiment [6], in experiment [8], in experiment [16], in experiment [9] and in [18] was “inactive” in each case. The Potency entry in [12] and in [13] was “inactive” each time. The activity change, positive = activation in experiment [17] is 3.33%.
For `CCCCCCCCCCc1ccccc1`, the Potency result in experiment [1], in experiment [2], in experiment [3], in [14], in experiment [15] and in experiment [5] was “inactive” in each case. Moreover, the Potency entry in experiment [6], in experiment [8], in experiment [16], in [9], in experiment [18] and in [10] was “inactive” in each case. The Potency result in experiment [11], in [12] and in experiment [13] was “inactive” in each case. For the same compound, the compound was called inactive in experiment [7]. The activity change, positive = activation in experiment [17] was 0.758%.

For the origin of these results see PubChem BioAssay (Tox21).
